Measurements taken from PubChem BioAssay AID651871 (Sanford-Burnham Center for Chemical Genomics, 2012).
Where “and” joins values, the source holds several entries; their conditions need not be identical. Identical values can stand only once.

What follows are compounds tested on H9c2 (assay: cardiomyocyte survival under oxidative or metabolic stress – cell-based, panel, H9c2 and HL-1, ATP luminescence, set 2, SAR follow-up (AID 651871;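 also: cells exposed to stressor for 2 h before ATP readout; reference of the scale not given here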)). Settings: H9c2/HL-1 cardiomyocytes, H2O2 oxidative stress; with H2O2, run 1, at 79 µM (top of the series).

Row | Structure (SMILES) | activity (protection/inhibition)
1 | COc1cc(-c2cc(C(=O)Nc3cccc(C(=O)NCc4ccccc4)c3)c3ccccc3n2)cc(OC)c1OC | 83.5%
2 | COc1ccc2nc(-c3cc(OC)c(OC)c(OC)c3)cc(C(=O)NCC(=O)Nc3ccc(C(C)=O)cc3)c2c1 | 92.2% and 97.6%
3 | COc1ccc2c(c1OC)C(=O)N1c3ccccc3C(=O)N(Cc3cccc(Cl)c3Cl)C21 (centres undefined) | 62.2% and 104% and 61.7%
4 | CCOC(=O)c1cccc(NC(=O)CNC(=O)c2cc(-c3cc(OC)c(OC)c(OC)c3)nc3ccccc23)c1 | 77.6%
